Data published in PubChem BioAssay (Tox21).
Several values for one entry are separate records, joined by “and”; a condition that tells them apart may be missing. Identical values can stand only once. Records with an inconclusive call do not appear. A call without a number means that no potency is given here. The source holds several records for some structures; these can differ, active in one and inactive in another. Activity calls are given as the source filed them. Unless noted, calls follow the shape of the dose curve; as a rule, active = well fitted curve in the direction sought with a large enough effect in the repeat runs; inconclusive = weak or mixed curves; inactive = no such curve, though single readings can be large; an effect the other way counts as inactive or inconclusive.

Key:
[1] = qHTS assay to identify small molecule antagonists of the glucocorticoid receptor (GR) signaling pathway - cell viability counter screen (AID 720693); also: nearly all actives have a fitted effect of over 55% in size
[2] = qHTS assay for identifying genotoxic compounds that show differential cytotoxicity against isogenic chicken DT40 cell lines with known DNA damage response pathways - wild type cell line (AID 743012); also: nearly all actives have a fitted effect of over 60% in size; also: potency is read from the fitted curve at half-maximal effect
Summary of the method: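 300 wt DT40 cells/well; cpd (DMSO) pintool-transferred after ~0.5 h at 37 C/5% CO2; 40 h incubation; CellTiter-Glo added, 30 min RT; luminescence read.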

[3] = qHTS assay for identifying genotoxic compounds that show differential cytotoxicity against isogenic chicken DT40 cell lines with known DNA damage response pathways - Rev3 mutant cell line (AID 743014); also: nearly all actives have a fitted effect of over 55% in size; also: potency is read from the fitted curve at half-maximal effect
[4] = qHTS assay for identifying genotoxic compounds that show differential cytotoxicity against isogenic chicken DT40 cell lines with known DNA damage response pathways - Rad54/Ku70 mutant cell line (AID 743015); also: nearly all actives have a fitted effect of over 60% in size; also: potency is read from the fitted curve at half-maximal effect
[5] = qHTS assay to identify small molecule antagonists of the androgen receptor (AR) signaling pathway - cell viability counter screen (AID 743033; also: nearly all actives have a fitted effect of over 45% in size)
[6] = qHTS assay to identify small molecule antagonists of the androgen receptor (AR) signaling pathway using the MDA cell line - cell viability counter screen (AID 743041; also: nearly all actives have a fitted effect of over 45% in size; also: potency is read from the fitted curve at half-maximal effect)
Summary of the method: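 Compound exposure lasted 16 h at 37C in MDA-kb2 AR-luc cells stimulated with R1881. Protease-based CellTiter-Fluor reagent was applied for the final 30 min and fluorescence measured.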

[7] = qHTS assay to identify small molecule antagonists of the thyroid receptor (TR) signaling pathway - cell viability counter screen (AID 743064); also: nearly all actives have a fitted effect of over 50% in size; also: potency is read from the fitted curve at half-maximal effect
Summary of the method: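 Viability of T3-stimulated (1 nM final) GH3.TRE-Luc cells is measured by CellTiter-Fluor fluorescence after 23.5 h compound exposure at 37 °C plus 30 min reagent incubation.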

[8] = qHTS assay to identify small molecule antagonists of the thyroid receptor (TR) signaling pathway (AID 743065); also: nearly all actives have a fitted effect of over 55% in size; also: potency is read from the fitted curve at half-maximal effect
Summary of the method: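 GH3.TRE-Luc rat pituitary cells (two TREs driving luciferase) were dosed with compound, then stimulated with 1 nM T3 (final) for 23.5 h at 37 C. ONE-Glo luminescence was the read-out, with CellTiter-Fluor fluorescence as the cytotoxicity counter-screen.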

[9] = system: thyroid hormone receptor (rat, GH3 cells); experiment: qHTS assay to identify small molecule agonists of the thyroid receptor (TR) signaling pathway (AID 743066; calls by dose curve)
[10] = qHTS assay to identify small molecule antagonists of the estrogen receptor alpha (ER-alpha) signaling pathway - cell viability counter screen (AID 743074; calls by dose curve; also: nearly all actives have a fitted effect of over 45% in size; also: potency is read from the fitted curve at half-maximal effect)
[11] = qHTS assay to identify small molecule antagonists of the estrogen receptor alpha (ER-alpha) signaling pathway using the BG1 cell line - cell viability counter screen (AID 743081);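 also: compound given together with 17beta-estradiol as the ER stimulus; series mostly up to about 70 µM; nearly all actives have a fitted effect of over 45% in size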
[12] = target: Aromatase (Homo sapiens) (UniProt P11511); experiment: qHTS assay to identify aromatase inhibitors (AID 743083); also: nearly all actives have a fitted effect of over 55% in size; also: potency is read from the fitted curve at half-maximal effect
Aromatase (Homo sapiens), sequence (P11511 whole entry, looked up): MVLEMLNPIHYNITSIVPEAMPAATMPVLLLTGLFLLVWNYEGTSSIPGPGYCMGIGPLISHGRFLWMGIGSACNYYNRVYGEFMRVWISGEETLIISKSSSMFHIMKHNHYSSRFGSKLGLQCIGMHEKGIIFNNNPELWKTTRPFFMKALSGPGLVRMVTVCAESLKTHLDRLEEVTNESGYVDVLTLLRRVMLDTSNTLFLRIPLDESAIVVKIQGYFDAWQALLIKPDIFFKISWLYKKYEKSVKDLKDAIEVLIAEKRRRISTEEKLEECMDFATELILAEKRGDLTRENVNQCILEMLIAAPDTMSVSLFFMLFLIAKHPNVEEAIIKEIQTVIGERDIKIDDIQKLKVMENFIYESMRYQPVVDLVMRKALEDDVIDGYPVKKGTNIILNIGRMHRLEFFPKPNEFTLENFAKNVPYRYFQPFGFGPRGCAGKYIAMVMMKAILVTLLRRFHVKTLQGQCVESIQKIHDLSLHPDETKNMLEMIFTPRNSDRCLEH

[13] = qHTS assay to identify aromatase inhibitors - cell viability counter screen (AID 743084); also: potency is read from the fitted curve at half-maximal effect
[14] = target: Estrogen receptor (Homo sapiens) (UniProt P03372); experiment: qHTS assay to identify small molecule antagonists of the estrogen receptor alpha (ER-alpha) signaling pathway (AID 743069; active = well fitted curve in the direction sought with a large enough effect in the signal ratio in the repeat runs, not every such curve was filed as active; the % refers to the signal ratio)
Estrogen receptor (Homo sapiens), sequence (P03372 whole entry, looked up): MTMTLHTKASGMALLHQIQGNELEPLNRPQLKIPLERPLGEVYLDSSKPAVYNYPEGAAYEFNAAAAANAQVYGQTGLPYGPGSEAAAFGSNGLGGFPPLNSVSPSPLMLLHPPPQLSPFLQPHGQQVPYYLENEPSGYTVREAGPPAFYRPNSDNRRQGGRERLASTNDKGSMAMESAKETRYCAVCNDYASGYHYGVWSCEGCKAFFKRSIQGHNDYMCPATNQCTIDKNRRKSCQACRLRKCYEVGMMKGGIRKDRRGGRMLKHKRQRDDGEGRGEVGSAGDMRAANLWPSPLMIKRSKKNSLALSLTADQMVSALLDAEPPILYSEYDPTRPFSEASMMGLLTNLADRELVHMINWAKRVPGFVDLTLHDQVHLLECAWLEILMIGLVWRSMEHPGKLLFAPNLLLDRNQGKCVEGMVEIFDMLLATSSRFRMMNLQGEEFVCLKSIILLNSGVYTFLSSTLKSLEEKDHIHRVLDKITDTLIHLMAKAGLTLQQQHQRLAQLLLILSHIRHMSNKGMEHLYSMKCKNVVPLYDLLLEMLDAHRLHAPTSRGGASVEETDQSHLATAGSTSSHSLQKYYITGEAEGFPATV
Summary of the method: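 In this cell-based reporter format, GripTite HEK293 cells harbouring ER-alpha-UAS-bla were grown overnight with 2% charcoal-stripped FBS, dosed with DMSO-dissolved compounds, then challenged with 17beta-estradiol. After 18 hr at 37C, beta-lactamase activity was detected by FRET fluorescence.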

[15] = target: Estrogen receptor (Homo sapiens) (UniProt P03372); experiment: qHTS assay to identify small molecule agonists of the estrogen receptor alpha (ER-alpha) signaling pathway (AID 743075; calls by dose curve)
[16] = target: Estrogen receptor (Homo sapiens) (UniProt P03372); experiment: qHTS assay to identify small molecule agonists of the estrogen receptor alpha (ER-alpha) signaling pathway using the BG1 cell line (AID 743079); also: nearly all actives have a fitted effect of over 20% in size
[17] = qHTS assay to identify small molecule antagonists of the estrogen receptor alpha (ER-alpha) signaling pathway using the BG1 cell line (AID 743080; calls by dose curve;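 also: BG1 cells stimulated with 17beta-estradiol alongside compound; series mostly up to about 70 µM; nearly all actives have a fitted effect of over 25% in size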)
Summary of the method: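 Luciferase inhibition measured with ONE-Glo after 30 min at RT in BG1Luc4E2 cells given test compounds and 17beta-estradiol for 21.5 h at 37 C; CellTiter-Fluor viability read in the same wells beforehand.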

[18] = target: Androgen receptor (Homo sapiens) (UniProt P10275); experiment: qHTS assay to identify small molecule agonists of the androgen receptor (AR) signaling pathway using the MDA cell line (AID 743040; also: nearly all actives have a fitted effect of over 20% in size)
Androgen receptor (Homo sapiens), sequence (P10275 whole entry, looked up): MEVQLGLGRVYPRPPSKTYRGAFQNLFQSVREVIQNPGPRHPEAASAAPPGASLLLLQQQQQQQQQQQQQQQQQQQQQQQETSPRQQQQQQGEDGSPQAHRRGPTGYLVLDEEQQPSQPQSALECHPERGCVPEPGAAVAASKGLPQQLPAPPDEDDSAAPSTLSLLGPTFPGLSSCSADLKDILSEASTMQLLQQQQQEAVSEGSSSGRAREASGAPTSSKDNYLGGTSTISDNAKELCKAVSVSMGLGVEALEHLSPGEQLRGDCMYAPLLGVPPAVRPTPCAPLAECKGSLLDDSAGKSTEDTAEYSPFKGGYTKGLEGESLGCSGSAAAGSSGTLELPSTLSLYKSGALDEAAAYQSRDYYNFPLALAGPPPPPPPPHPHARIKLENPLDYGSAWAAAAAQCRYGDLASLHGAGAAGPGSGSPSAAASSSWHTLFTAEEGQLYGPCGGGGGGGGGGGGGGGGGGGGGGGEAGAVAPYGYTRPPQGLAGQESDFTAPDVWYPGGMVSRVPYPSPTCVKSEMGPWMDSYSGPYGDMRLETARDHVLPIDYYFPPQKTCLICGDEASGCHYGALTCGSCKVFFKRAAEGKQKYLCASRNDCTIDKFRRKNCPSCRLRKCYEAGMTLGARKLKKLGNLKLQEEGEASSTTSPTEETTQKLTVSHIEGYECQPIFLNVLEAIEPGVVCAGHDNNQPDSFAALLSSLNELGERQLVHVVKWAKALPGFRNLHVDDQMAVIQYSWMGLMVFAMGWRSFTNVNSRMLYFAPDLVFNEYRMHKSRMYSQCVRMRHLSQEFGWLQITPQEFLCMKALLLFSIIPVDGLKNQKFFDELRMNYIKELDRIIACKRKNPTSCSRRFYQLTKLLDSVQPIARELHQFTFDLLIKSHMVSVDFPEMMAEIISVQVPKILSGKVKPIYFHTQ
Summary of the method: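 Testing was done with the MDA-kb2 AR-luc line, a human breast carcinoma stably transfected with MMTV-luciferase containing AR and GR response elements. Cells were exposed 16 h at 37C before ONE-Glo luminescence detection.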

Row | Structure (SMILES) | Potency [1] | Potency [2] | Potency [3] | Potency [4] | Potency [5] | Potency [6] | Potency [7] | Potency [8] | Potency [9] | Potency [10] | Potency [11] | Potency [12] | Potency [13] | Potency [14] | Potency [15] | Potency [16] | Potency [17] | Potency [18]
1 | O=C1OC[C@H](Cc2cccc(O)c2)[C@H]1Cc1cccc(O)c1 | inactive | inactive | inactive | inactive | inactive | inactive | inactive | inactive | inactive | inactive | inactive | inactive | inactive | – | – | – | – | –
2 | CNCc1ccc(NC(=O)c2c[nH]c3c2C(=O)CCC3)cc1 | inactive | 61.1 µM (active) | 54.5 µM (active) | 54.5 µM (active) | inactive | inactive | inactive | inactive | inactive | inactive | inactive | inactive | inactive | – | – | – | – | –
3 | COC(C)(C)OC | inactive | inactive | inactive | inactive | inactive | inactive | inactive | inactive | inactive | inactive | inactive | inactive | inactive | inactive | inactive | inactive | inactive | –
4 | C/C(C=O)=C\c1ccccc1 | inactive | inactive | inactive | inactive | inactive | inactive | inactive | inactive | inactive | inactive | inactive | inactive | inactive | inactive | inactive | inactive | – | –
5 | Cc1ccc2c(c1)CCCN2 | inactive | inactive | inactive | inactive | inactive | inactive | inactive | inactive | inactive | inactive | inactive | inactive | inactive | inactive | inactive | inactive | – | –
6 | CC(C)(C)NCC(O)COc1cccc2c1C[C@H](O)[C@H](O)C2 (some centres undefined) | inactive | inactive | inactive | inactive | inactive | inactive | inactive | inactive | inactive | inactive | inactive | inactive | inactive | inactive | inactive | inactive | inactive | –
7 | Cc1cccc(C)c1NC(=O)c1cc(S(N)(=O)=O)c(Cl)cc1O | inactive | inactive | inactive | inactive | inactive | inactive | inactive | inactive | inactive | – | inactive | inactive | inactive | – | – | – | – | –
8 | CCNc1nc(N)nc(Cl)n1 | inactive | inactive | inactive | inactive | inactive | inactive | – | inactive | – | inactive | inactive | – | – | – | – | – | – | –
9 | CCOC(=O)C(C)O (centres undefined) | inactive | inactive | inactive | inactive | inactive | inactive | inactive | – | – | inactive | – | inactive | inactive | inactive | inactive | inactive | inactive | –
10 | CCO[Si](C)(CCCOCC1CO1)OCC (centres undefined) | inactive | 13.7 µM (active) | 7.7 µM (active) | 27.3 µM (active) | inactive | inactive | inactive | – | inactive | inactive | inactive | inactive | – | inactive | inactive | inactive | inactive | –
11 | O=C1OC(=O)c2c(Br)c(Br)c(Br)c(Br)c21 | inactive | inactive | inactive | inactive | inactive | inactive | inactive | inactive | inactive | inactive | inactive | – | inactive | – | – | – | – | –
12 | C[C@@H]1[C@H](O)[C@@H](C)/C=C/C=C\C=C\C=C\C=C\C=C\C=C\[C@H](O[C@@H]2O[C@H](C)[C@@H](O)[C@H](N)[C@@H]2O)C[C@@H]2O[C@](O)(C[C@@H](O)C[C@@H](O)[C@H](O)CC[C@@H](O)C[C@@H](O)CC(=O)O[C@H]1C)C[C@H](O)[C@H]2C(=O)O (stereo in doubt) | inactive | inactive | inactive | inactive and 61.1 µM (active) | inactive | inactive | – | – | – | inactive | inactive | inactive | inactive and 34.4 µM (active) | inactive | inactive | inactive | inactive | –
13 | C1CCCCC1 | inactive | inactive | inactive | inactive | inactive | inactive | – | inactive | inactive | inactive | inactive | inactive | inactive | – | – | – | – | –
14 | CC(CO)(CO)C(=O)O | inactive | inactive | inactive | inactive | inactive | inactive | inactive | – | – | inactive | inactive | inactive | inactive | inactive | inactive | inactive | inactive | –
15 | CC(CCc1ccc(O)cc1)NCCc1ccc(O)c(O)c1 (centres undefined) | inactive | 13.3 µM (active) | 26.6 µM (active) | 23.7 µM (active) | inactive | – | inactive | inactive | – | inactive | inactive | – | – | – | inactive | inactive | inactive | –
16 | CCCCCc1ccco1 | inactive | 39.8 µM (active) | 44.7 µM (active) | 31.6 µM (active) | inactive | inactive | – | – | inactive | inactive | inactive | inactive | inactive | – | – | – | – | –
17 | Cc1ccc2nc(N)[nH]c(=O)c2c1Sc1ccncc1 | inactive | 1.88 µM (active) | 0.944 µM (active) | 0.596 µM (active) | inactive | inactive | – | 8.41 µM (active) | inactive | 3.01 µM (active) | inactive | 9.44 µM (active) | inactive | – | – | – | – | –
18 | CN(C)CC/C=C1\c2ccccc2Sc2ccc(Cl)cc21 | inactive | 3.76 µM (active) | 16.8 µM (active) | 10.6 µM (active) | – | 27.8 µM (active) | 11.9 µM (active) | 11.9 µM (active) | inactive | inactive | inactive | – | – | – | inactive | inactive | inactive | inactive
19 | CC(=O)OCC(=O)[C@@]1(OC(C)=O)[C@@H](C)C[C@H]2[C@@H]3C[C@H](F)C4=CC(=O)C=C[C@]4(C)[C@@]3(F)[C@@H](O)C[C@@]21C | inactive | 26.6 µM (active) | 11.9 µM (active) | – | inactive | inactive | inactive | inactive | inactive | inactive | inactive | inactive | – | – | – | – | – | –
20 | CSCC[C@H](NC(=O)[C@H](Cc1c[nH]c2ccccc12)NC(=O)CCNC(=O)OC(C)(C)C)C(=O)N[C@@H](CC(=O)O)C(=O)N[C@@H](Cc1ccccc1)C(N)=O | inactive | inactive | inactive | inactive | inactive | inactive | – | – | – | inactive | – | inactive | inactive | inactive | inactive | inactive | inactive | –
21 | O=S(=O)(O)CO | inactive | inactive | inactive | inactive | inactive | inactive | – | inactive | inactive | inactive | inactive | inactive | inactive | – | – | – | – | –
22 | CCN(CC)C(=O)N1CCN(C)CC1 | inactive | inactive | inactive | inactive | – | inactive | – | – | – | inactive | inactive | inactive | inactive | – | – | – | – | –
23 | CC1C(C)(C)C2=C(C(=O)CCC2)C1(C)C (centres undefined) | inactive | inactive | inactive | inactive | inactive | inactive | – | inactive | inactive | inactive | inactive | inactive | inactive | inactive | inactive | inactive | inactive | –
24 | Nc1ccn([C@H]2CS[C@@H](CO)O2)c(=O)n1 | inactive | inactive | inactive | inactive | inactive | inactive | – | – | – | inactive | inactive | inactive | inactive | – | – | – | – | –
25 | NC(=O)c1ccccc1[N+](=O)[O-] | inactive | inactive | inactive | inactive | inactive | inactive | – | inactive | inactive | inactive | inactive | inactive | inactive | inactive | inactive | inactive | inactive | –
26 | CCOC(=O)c1c(N)sc2c1CCN(Cc1ccccc1)C2 | inactive | 29.8 µM (active) | 29.8 µM (active) | 26.6 µM (active) | inactive | inactive | inactive | – | inactive | inactive | – | inactive | inactive | inactive | inactive | – | – | –
27 | CC(O)Cn1cnc2c1c(=O)n(C)c(=O)n2C (centres undefined) | inactive | inactive | inactive | inactive | – | inactive | inactive | inactive | inactive | – | inactive | inactive | inactive | – | – | – | – | –
28 | CCCc1nc2c(C)cc(-c3nc4ccccc4n3C)cc2n1Cc1ccc(-c2ccccc2C(=O)O)cc1 | inactive | inactive | inactive | inactive | inactive | inactive | – | – | inactive | inactive | inactive | inactive | inactive | – | inactive | inactive | inactive | –
